The nature of assay [1]: yeast TOR pathway RPL19A-GFP modulators, primary screen, cell-based, S. cerevisiae, multiplex flow cytometry (AID 1862; in the data active means percent of DMSO control GFP below about 86%;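 further: lower values mimic rapamycin by blocking the RPL19A rise seen in DMSO cells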). As to conditions: S. cerevisiae RPL19A-GFP strain, flow cytometry fluorescence, 3 h; at 10 µM; stronger effect = lower value. On the technique in general: A flow cytometer gives signals particle by particle.
A short description of assay [2]: modulators of MEP2-GFP levels in yeast, primary screen, S. cerevisiae, multiplex flow cytometry (AID 1867;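 active means GFP response, as percent of the DMSO control, above the screen-wide mean plus 3 SD, about 139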;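 further: median GFP channel fluorescence of barcode-gated MEP2-GFP cells measured by flow cytometry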). As to conditions: S. cerevisiae MEP2-GFP strain, 3 h, at 10 µM, stronger effect = higher value, 100% means same as DMSO wells.
Assay [3] can be described thus: modulators of CIT2-GFP expression in yeast, primary screen, S. cerevisiae, GFP fusion, multiplex flow cytometry (AID 1870;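 active means percent response above a set limit, the screen-wide mean plus 3 SD, cut at about 130% in these data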;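 further: barcoded CIT2-GFP strain pooled with four other GFP strains with rapamycin as positive control; median GFP fluorescence per well over plate mean of DMSO wells so 100% = DMSO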). As to conditions: 3 h, at 10 µM, stronger effect = higher value.
A short description of assay [4]: modulators of LAP4-GFP expression in yeast, primary screen, S. cerevisiae, multiplex flow cytometry (AID 1873;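 active means GFP signal, as percent of the solvent control, above the screen mean plus 3 SD, about 149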). As to conditions: 3 h, at 10 µM, stronger effect = higher value.
A short description of assay [5]: modulators of AGP1-GFP expression in yeast TOR pathway, primary screen, cell-based, multiplex flow cytometry, S. cerevisiae (AID 1887;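 active means GFP signal above the screen-wide mean plus 3 SD, that is over about 124.5% of the solvent control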;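 further: AGP1-GFP fusion strain of S. cerevisiae within a five-strain barcoded multiplex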). As to conditions: 3 h, at 10 µM, stronger effect = higher value.
Assay [6] can be described thus: inhibitors of CD8+ T cell-vesicle binding, pilot screen, LFA-1/ICAM-1 modulator project, MLPCN validation set, flow cytometry (AID 2523;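 active means response below a set limit, under 55% cells CD8-positive and vesicle-bound, and CD8 cells' 90th-percentile brightness under 279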;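 on vesicle binding response: mean PE anti-B7-1 fluorescence of CD8+ cells relative to row control; 100% = QL9-loaded vesicles with DMSO vehicle in the same plate row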). As to conditions: 2C mouse CD8+ T cells, at 7 µM, stronger effect = lower value; double positive events: measured here: CD8+/vesicle+ event percentage.
Assay [7] has as its target Integrin beta-1 (Homo sapiens) + Integrin alpha-4 (Homo sapiens) (UniProt P13612+P05556). As to the kind of experiment: inhibition of HUTS-21 binding to VLA-4, pilot screen, VLA-4 allosteric modulator project, U937 cells, HUTS-21 mAb, flow cytometry, validation set (AID 2674;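 active means inhibition above 50%, about 3 SD of the validation set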;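 further: antibody binding induced by the VLA-4 ligand LDV present at three times its Kd; 0% = LDV ligand with antibody and no compound and 100% = antibody without LDV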). As to conditions: HUTS-21 LIBS mAb binding, at 6.7 µM, stronger effect = higher value, binding induced by LDV ligand.

The nature of assay [8]: superoxide lowering in aged yeast cells, pilot screen, validation compound set (AID 2706;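 active means superoxide response below 65% of plate, a cut near 3 SD across the whole screen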;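 further: yeast exposed to compound for one week at 30 degrees C before staining; 100% = mean of all compound wells on the same plate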). As to conditions: S. cerevisiae aging, superoxide DHE fluorescence; at 10 µM; stronger effect = lower value.
The target of assay [9] is Beta-adrenergic receptor kinase 1 (Homo sapiens) (UniProt P25098). Nature of the assay: GRK2 binders displacing RNA aptamer, biochemical, validation, human GRK2, bead flow cytometry (AID 488806;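 active means aptamer binding inhibition above 30%, about 3 SD of noise from non-fluorescent compounds; inactive means inhibition at or below 30%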). As to conditions: bead-bound GRK2, FAM-aptamer displacement, at 10 µM, stronger effect = higher value.
For assay [10], the target named is Beta-2 adrenergic receptor (Homo sapiens) (UniProt P07550). Nature of the assay: beta2AR agonists driving receptor internalization, pilot screen, cell-based, FAP fluorogen, flow cytometry, validation set (AID 504459;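 active means percent response above 42, roughly 3 SD of non-fluorescent test compounds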;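 further: agonist-driven loss of surface beta2AR via internalization measured by FAP dye flow cytometry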). As to conditions: Am2.2-beta2AR cells, FAP surface receptor flow cytometry; at 10 µM; stronger effect = higher value.
The target in assay [11] is AP-2 complex subunit beta (Homo sapiens) (UniProt P63010). As to the kind of experiment: inhibitors of arrestin peptide binding to AP2, pilot screen, biochemical, validation set, GST-AP2 beads, flow cytometry (AID 504541).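 Further: AP2 carries R879A mutation and is captured from E. coli lysate; bead-bound FITC arrestin peptide fluorescence measuring arrestin peptide binding to AP2; 0% = DMSO wells and 100% = excess unlabeled arrestin peptide control.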 As to conditions: FITC arrestin peptide, at 10 µM, stronger effect = higher value, AP2 beta2 appendage fragment, R879A mutant.
Assay [12] is described as follows: yeast V-ATPase proton transport modulators, S. cerevisiae, pHLuorin, HTS validation (AID 504600; in the data active means response above about 15%;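 further: plate controls were DMSO for no effect and reference compound for full effect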). As to conditions: S. cerevisiae pHLuorin cytosolic pH, at 10 µM, stronger effect = higher value.
Assay [13] deals with anti-desmoglein-3 scFv antibody binding to human DSG3. As to the kind of experiment: inhibitors of anti-DSG3 scFv binding to DSG3, pilot screen, biochemical, validation compound set, bead-based, flow cytometry (AID 588368;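 active means binding below the plate cutoff, the plate median minus 3 SD, with a reading above zero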;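 further: signal is the median channel fluorescence of bead-bound GFP antibody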). As to conditions: Protein G beads, DSG3-Fc, scFv-GFP binding, at 10 µM, stronger effect = lower value.
Assay [14] can be described thus: inhibitors of fungal efflux pumps CDR1, CDR2, MDR1, pilot screen, validation compound set, multiplex, phenotypic (AID 588506;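 active means efflux inhibition above 0.42, the validation set average plus 4 SD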;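 further: Nile Red retained in cells so higher fluorescence means more efflux inhibition; 0 = negative control wells and 1 = enniatin B 25 µM full block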). As to conditions: S. cerevisiae pump-expressing triplex, Nile Red efflux flow cytometry; at 10 µM; stronger effect = higher value; the pumps come from Candida albicans.
Assay [15] deals with ATP-binding cassette sub-family B member 6 (Homo sapiens) (UniProt Q9NP58). Nature of the assay: ABCB6 transporter inhibitors, pilot screen, K562-ABCB6 cells, flow cytometry, validation set (AID 588550;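 active means inhibition above the screen-wide mean plus 3 SD, about 51%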;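 further: 0% = DMSO wells and 100% = benzethonium chloride 70 µM positive control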). As to conditions: K562-ABCB6 porphyrin accumulation, 1 h, at 10 µM, stronger effect = higher value.
The nature of assay [16]: promoters of myeloid differentiation in arrested cells, primary screen, cell-based, GFP/MAC1 double positive, flow cytometry, validation set (AID 588685;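 active means differentiation response of at least 50%, scaled between solvent and reference control, from cells with both markers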;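 further: compound exposure lasts four days before antibody staining and flow analysis; 0% = DMSO wells and 100% = 5 µM fulvestrant positive control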). As to conditions: ER-HoxA9 marrow cells, stronger effect = higher value, normalized: vehicle 0, fulvestrant 100.

Inconclusive results are not listed. The source made the active and inactive calls.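 How the source made its calls, unless noted: active means inhibition above 54%, about 3 SD of non-fluorescent compounds; inactive means the rest.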

Beta-adrenergic receptor kinase 1 (Homo sapiens), sequence (P25098 whole entry, looked up): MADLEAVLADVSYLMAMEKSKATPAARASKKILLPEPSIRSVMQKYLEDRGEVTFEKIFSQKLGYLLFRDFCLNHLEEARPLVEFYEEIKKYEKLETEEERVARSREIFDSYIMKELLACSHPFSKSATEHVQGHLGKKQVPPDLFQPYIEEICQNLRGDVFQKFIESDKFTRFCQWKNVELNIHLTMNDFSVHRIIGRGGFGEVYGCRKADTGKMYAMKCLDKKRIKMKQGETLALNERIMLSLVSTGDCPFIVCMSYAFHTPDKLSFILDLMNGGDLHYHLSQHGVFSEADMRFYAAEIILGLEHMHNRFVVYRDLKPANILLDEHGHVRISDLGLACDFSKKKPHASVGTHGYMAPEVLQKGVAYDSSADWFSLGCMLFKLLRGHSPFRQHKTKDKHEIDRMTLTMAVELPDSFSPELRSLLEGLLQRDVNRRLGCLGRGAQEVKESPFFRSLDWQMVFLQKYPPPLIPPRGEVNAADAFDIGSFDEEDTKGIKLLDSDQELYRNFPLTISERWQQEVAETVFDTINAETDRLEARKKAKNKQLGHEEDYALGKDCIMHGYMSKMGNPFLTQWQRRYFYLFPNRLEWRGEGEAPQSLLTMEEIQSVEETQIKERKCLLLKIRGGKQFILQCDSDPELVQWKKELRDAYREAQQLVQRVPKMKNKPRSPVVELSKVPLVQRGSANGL
Integrin beta-1 (Homo sapiens) + Integrin alpha-4 (Homo sapiens), sequence (P05556 whole entry, looked up): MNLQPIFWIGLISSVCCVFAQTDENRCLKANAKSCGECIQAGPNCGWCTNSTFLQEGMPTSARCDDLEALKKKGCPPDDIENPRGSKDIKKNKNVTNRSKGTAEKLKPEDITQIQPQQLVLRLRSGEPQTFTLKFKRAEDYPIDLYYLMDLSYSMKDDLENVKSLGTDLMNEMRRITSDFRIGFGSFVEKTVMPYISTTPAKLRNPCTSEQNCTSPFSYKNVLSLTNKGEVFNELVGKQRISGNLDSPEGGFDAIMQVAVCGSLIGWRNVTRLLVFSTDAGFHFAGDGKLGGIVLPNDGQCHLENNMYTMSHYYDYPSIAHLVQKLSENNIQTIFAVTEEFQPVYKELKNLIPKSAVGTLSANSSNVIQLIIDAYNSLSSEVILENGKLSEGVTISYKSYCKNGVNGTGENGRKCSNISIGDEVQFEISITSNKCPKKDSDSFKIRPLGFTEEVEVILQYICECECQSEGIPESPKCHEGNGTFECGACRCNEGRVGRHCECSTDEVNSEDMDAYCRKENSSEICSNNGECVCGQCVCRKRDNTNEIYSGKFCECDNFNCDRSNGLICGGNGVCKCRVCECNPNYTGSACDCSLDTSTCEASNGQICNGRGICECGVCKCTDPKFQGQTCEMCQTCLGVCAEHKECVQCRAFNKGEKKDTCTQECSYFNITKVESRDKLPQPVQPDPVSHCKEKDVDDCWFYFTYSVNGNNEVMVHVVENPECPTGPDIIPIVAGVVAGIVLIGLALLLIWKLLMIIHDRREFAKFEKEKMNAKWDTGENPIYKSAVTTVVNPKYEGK
Integrin beta-1 (Homo sapiens) + Integrin alpha-4 (Homo sapiens), sequence (P13612 whole entry, looked up): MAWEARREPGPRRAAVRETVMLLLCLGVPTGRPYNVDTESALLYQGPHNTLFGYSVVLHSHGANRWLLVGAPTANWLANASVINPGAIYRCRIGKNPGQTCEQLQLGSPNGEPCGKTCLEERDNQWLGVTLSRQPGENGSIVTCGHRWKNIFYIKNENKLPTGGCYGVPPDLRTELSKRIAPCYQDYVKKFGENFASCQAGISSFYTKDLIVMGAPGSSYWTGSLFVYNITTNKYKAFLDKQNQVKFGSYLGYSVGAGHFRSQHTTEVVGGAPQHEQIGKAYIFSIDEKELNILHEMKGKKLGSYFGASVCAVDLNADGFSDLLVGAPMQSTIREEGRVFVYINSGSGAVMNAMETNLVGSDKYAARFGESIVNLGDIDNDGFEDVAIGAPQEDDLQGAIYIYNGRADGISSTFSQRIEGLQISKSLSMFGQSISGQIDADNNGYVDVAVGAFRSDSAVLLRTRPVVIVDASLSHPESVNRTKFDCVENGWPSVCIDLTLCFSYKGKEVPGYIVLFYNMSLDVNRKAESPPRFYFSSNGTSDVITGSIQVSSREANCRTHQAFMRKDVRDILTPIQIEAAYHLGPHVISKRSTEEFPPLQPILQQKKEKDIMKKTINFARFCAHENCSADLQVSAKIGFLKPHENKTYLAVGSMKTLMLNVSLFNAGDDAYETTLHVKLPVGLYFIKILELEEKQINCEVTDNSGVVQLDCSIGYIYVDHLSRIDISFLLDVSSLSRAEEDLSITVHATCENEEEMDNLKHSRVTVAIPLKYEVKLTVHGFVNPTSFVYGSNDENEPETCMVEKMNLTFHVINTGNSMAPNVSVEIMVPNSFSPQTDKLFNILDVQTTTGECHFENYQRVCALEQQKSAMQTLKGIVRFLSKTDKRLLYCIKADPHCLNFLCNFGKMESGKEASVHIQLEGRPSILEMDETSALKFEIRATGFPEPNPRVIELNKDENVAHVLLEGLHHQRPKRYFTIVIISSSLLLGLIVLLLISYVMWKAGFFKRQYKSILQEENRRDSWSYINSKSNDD
AP-2 complex subunit beta (Homo sapiens), sequence (P63010 whole entry, looked up, the tested form may be a part, one chain of several): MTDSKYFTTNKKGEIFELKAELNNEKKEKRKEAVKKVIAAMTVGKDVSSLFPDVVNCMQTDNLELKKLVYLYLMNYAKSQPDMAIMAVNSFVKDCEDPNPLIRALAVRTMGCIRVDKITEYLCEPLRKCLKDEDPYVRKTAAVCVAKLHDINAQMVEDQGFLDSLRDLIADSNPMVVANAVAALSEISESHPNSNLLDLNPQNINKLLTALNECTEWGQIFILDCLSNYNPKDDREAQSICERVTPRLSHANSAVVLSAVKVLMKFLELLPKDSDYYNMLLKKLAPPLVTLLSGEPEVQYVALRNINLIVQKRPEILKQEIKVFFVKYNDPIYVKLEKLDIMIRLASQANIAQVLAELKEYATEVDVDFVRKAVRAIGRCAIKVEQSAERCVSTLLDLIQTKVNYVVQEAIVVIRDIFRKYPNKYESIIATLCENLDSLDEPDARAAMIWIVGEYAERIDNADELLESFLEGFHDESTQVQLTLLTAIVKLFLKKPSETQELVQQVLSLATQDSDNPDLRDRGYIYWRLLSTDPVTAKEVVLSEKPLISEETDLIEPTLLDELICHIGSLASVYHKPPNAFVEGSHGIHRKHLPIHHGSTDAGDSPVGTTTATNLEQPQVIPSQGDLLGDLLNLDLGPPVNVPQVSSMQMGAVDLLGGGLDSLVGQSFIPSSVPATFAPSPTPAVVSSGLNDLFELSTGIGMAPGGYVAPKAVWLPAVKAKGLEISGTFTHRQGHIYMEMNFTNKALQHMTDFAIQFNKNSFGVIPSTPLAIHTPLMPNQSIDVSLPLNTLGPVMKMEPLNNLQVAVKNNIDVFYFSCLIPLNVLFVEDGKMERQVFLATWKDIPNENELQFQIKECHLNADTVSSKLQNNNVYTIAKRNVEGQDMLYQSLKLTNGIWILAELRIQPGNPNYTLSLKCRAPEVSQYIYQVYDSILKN
ATP-binding cassette sub-family B member 6 (Homo sapiens), sequence (Q9NP58 whole entry, looked up): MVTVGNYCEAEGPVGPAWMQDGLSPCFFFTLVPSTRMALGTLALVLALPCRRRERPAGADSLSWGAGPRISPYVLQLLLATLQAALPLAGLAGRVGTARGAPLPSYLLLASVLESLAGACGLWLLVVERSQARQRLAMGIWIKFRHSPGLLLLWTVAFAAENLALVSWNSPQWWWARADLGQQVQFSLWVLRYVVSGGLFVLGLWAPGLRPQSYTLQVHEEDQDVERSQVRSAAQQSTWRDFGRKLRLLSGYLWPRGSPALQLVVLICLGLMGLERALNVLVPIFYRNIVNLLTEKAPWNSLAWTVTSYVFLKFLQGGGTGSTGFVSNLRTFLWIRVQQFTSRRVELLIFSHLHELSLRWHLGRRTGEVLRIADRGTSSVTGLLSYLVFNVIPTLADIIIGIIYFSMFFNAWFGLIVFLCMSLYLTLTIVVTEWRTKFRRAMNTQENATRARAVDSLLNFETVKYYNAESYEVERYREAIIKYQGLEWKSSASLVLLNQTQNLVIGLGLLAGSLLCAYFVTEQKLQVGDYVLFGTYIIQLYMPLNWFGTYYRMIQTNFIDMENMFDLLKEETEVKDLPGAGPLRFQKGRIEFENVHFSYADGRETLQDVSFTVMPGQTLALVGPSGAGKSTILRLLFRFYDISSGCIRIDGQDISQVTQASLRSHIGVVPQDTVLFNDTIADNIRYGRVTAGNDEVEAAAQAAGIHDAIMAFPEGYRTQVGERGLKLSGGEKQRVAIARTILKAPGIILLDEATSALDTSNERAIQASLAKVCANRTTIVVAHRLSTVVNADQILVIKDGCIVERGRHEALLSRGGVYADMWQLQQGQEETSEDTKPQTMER
Beta-2 adrenergic receptor (Homo sapiens), sequence (P07550 whole entry, looked up): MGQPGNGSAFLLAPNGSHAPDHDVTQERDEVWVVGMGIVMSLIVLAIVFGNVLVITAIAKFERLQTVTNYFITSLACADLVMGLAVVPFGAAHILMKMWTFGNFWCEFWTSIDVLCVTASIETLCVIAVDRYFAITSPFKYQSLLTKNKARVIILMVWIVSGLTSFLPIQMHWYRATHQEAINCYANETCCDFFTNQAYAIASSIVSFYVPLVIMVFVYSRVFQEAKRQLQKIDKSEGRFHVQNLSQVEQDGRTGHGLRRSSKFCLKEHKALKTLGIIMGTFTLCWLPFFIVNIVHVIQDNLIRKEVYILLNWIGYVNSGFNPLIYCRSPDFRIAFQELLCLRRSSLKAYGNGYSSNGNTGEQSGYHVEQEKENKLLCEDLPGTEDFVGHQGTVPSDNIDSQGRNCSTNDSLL

`COc1ccc(C2C(C#N)=C(N)Oc3cc(C)[nH]c(=O)c32)c(OC)c1OC` (stereo not drawn): the percent of DMSO control GFP in assay [1] is 88.2% (inactive). Besides, the figures for the GFP response vs DMSO in [2] and in [4] were 117% (inactive) and 78.1% (inactive), respectively. Moreover, the percent response of DMSO control in assay [3] was 92.6% (inactive). Besides, in assay [5], the GFP response, % of DMSO is 97% (inactive). The same molecule gave a double positive events in assay [6] of 63.8%. In addition, the vesicle binding response in assay [6] was 168% (inactive). Besides, the inhibition in assay [7] was 14.2% (inactive); in assay [11], -3.85% (inactive); in [15], 10% (inactive). For the same molecule, the superoxide response (% of plate) in [8] was 97.7% (inactive). In assay [9], the aptamer binding inhibition was 4% (inactive). Moreover, the values for the response in [10] and in [12] were -4.98% (inactive) and -1.92% (inactive), respectively. The binding (% of control) in assay [13] is 109% (inactive). In assay [14], the efflux inhibition (fraction of control) was 0.16 (inactive). In assay [16], the differentiation response is 0% (inactive).

As to `Cc1ccc2occ(C(=O)c3ccco3)c(=O)c2c1`, the percent of DMSO control GFP in assay [1] is 101% (inactive). Besides, the results for the GFP response vs DMSO in [2] and in assay [4] were 101% (inactive) and 85.9% (inactive), respectively. In addition, the percent response of DMSO control in [3] is 89.5% (inactive). Besides, in [5], the GFP response, % of DMSO was 86.1% (inactive). The molecule further displayed a double positive events in [6] of 60.6%. Further, in assay [6], the vesicle binding response was 99.1% (inactive). The inhibition in assay [7] is 6.85% (inactive); in assay [11], -6.83% (inactive); in assay [15] it was 1% (inactive). Moreover, the superoxide response (% of plate) in [8] is 104% (inactive). Also, the aptamer binding inhibition in assay [9] is 2% (inactive). In addition, the response in assay [10] is -3.74% (inactive); in [12], 0.29% (inactive). The binding (% of control) in assay [13] is 99.7% (inactive). Moreover, the efflux inhibition (fraction of control) in [14] was -0.31 (inactive). Further, in assay [16], the differentiation response was 0% (inactive).

Take `COc1ccc2nc(S(=O)Cc3ncc(C)c(OC)c3C)[nH]c2c1` (stereo not drawn): in assay [1], the percent of DMSO control GFP was 107% (inactive). Further, the results for the GFP response vs DMSO in assay [2] and in [4] were 105% (inactive) and 95.9% (inactive), respectively. The percent response of DMSO control in assay [3] is 99.7% (inactive). The GFP response, % of DMSO in assay [5] was 97.1% (inactive). For the same molecule, the double positive events in assay [6] turned out to be 60.4%. In assay [6], the vesicle binding response is 131% (inactive). Further, the inhibition in assay [7] is -13.2% (inactive); in assay [11] it was -8.15% (inactive); in [15], -7% (inactive). For the same molecule, the superoxide response (% of plate) in assay [8] was 84.9% (inactive). The aptamer binding inhibition in assay [9] is 2% (inactive). Also, the response in assay [10] is 24.8% (inactive); in assay [12], 0.81% (inactive). The binding (% of control) in [13] was 104% (inactive). In addition, in assay [14], the efflux inhibition (fraction of control) was -0.16 (inactive). Also, the differentiation response in [16] is 52.5% (active).

Turning to `Cc1cccc(OCC(=O)Nc2ccc(C(=O)NCC(C)C)cc2)c1`, the percent of DMSO control GFP in assay [1] is 102% (inactive). Besides, the results for the GFP response vs DMSO in [2] and in assay [4] were 102% (inactive) and 110% (inactive), respectively. Besides, the percent response of DMSO control in assay [3] is 98.3% (inactive). For the same molecule, the GFP response, % of DMSO in assay [5] is 115% (inactive). The double positive events in assay [6] turned out to be 62.1%. For the same molecule, the vesicle binding response in [6] was 156% (inactive). The inhibition is 16.8% (inactive) in assay [7], -3.7% (inactive) in assay [11] and 3% (inactive) in [15]. The superoxide response (% of plate) in [8] is 97.4% (inactive). In assay [9], the aptamer binding inhibition was 3% (inactive). The response is -25% (inactive) in [10] and 0.58% (inactive) in assay [12]. For the same molecule, in assay [13], the binding (% of control) is 99.3% (inactive). Further, the efflux inhibition (fraction of control) in assay [14] was -0.09 (inactive). Besides, the differentiation response in assay [16] is 32.5% (inactive).

Usually inhibition stands for the change of the read-out against control, counted positive when it falls.

(Values after PubChem BioAssay.)
